Measurements taken from PubChem BioAssay (NCI).
About 83,000 compounds went through this panel and 20% of them were active in at least one assay; those are over-represented in the sample as a whole.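 Percent growth is the endpoint: 0 to 100 indicates growth inhibition (40 means 60% inhibition), 0 means no net growth, and negative values indicate cell death.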 Values without a mark were called inactive. Active and inactive are the calls of the source. Rule for the calls: active = growth percent below 10; inactive = the rest.

Tested on: LOX IMVI melanoma
Test: NCI-60 one-dose screen, 48 h (100 = growth as untreated, 0 = no growth, -100 = all killed)
Settings: 10 µM unless noted

Compared with `O=C(/C=C/CN1CCOCC1)Nc1cc2c(Nc3cccc(Cl)c3F)ncnc2cc1OCCOC(F)F`, `CN(C)C/C=C/C(=O)Nc1cc2c(Nc3ccc(F)c(Cl)c3F)ncnc2cc1OCCOC(F)F` is lower in growth: 80.7% for the first, 15.3% for the second.

Going from `CCn1cc(C2NC(=O)c3cc(F)ccc3N2)c2cccc(Cl)c21` (stereo unspecified) to `CCCCOc1nc2c(C)cccc2cc1C1CNC(=O)c2ccccc2N1` (stereo unspecified), the growth rises from 16.5% to 60.8%.

First: CC(=O)Nc1ccc2c(c1)/C(=C\C=C/c1ccc([N+](C)(C)C)cc1)c1ccccc1-2
Second: Cc1ccc(C2=NN(c3ccc(S(=O)(=O)NC(=O)NCc4ccccc4)cc3)C(c3ccc(N(C)C)cc3)C2)c(C)c1 (stereo unspecified)
The growth of the first is higher: 80.1% for the first, 36.3% for the second.

First: c1ccc([P+](CCC[P+](c2ccccc2)(c2ccccc2)c2ccccc2)(c2ccccc2)c2ccccc2)cc1
Second: O=C(CNC(=O)c1cccc2ccccc12)Nc1ccccc1Oc1ccccc1
The growth of the first is higher: 86.6% for the first, 15.5% for the second.

Going from `COc1ccc2c(c1)NC(=O)CN2c1nc(C)nc2ccccc12` to `CCN(CC)CCSc1c2ccc(Cl)cc2nc2ccc(OC)cc12`, the growth rises from 22% to 36.7%.

First: CCCCCC/C=C\CCCCCCCCOc1ccc(CCOP(=O)(O)OCC[N+](C)(C)C)cc1
Second: COC1=CC(c2ccc[nH]2)=N/C1=C\c1[nH]c(C)c(CCCn2cc(CCCCCCCCC[C@@H]3Cc4cc(O)ccc4C4CC[C@]5(C)[C@@H](O)CC[C@H]5C43)nn2)c1C (stereo partly specified)
The growth of the first is higher: 81.3% for the first, 13.4% for the second.

Compared with `O=C(Nc1ccc(I)cc1)c1cc([N+](=O)[O-])ccc1O`, `NC(=O)c1c(NC(=O)c2ccc3c(c2)OCO3)sc2c1CCC(=O)C2` is lower in growth: 20.2% for the first, 15% for the second.

First: COC12CC(=O)C(C(C)=O)=C(O)C1(C)c1c(O)c(C)c(O)c(C(C)=O)c1O2 (stereo unspecified)
Second: C=CCN=C1NC(=O)/C(=C/c2cc(C(C)(C)C)c(O)c(C(C)(C)C)c2)S1
The growth of the first is lower: 57.5% for the first, 70.8% for the second.

Compared with `O=S(=O)(NCCCNc1nccc(-c2c(-c3ccccc3)nc3sccn23)n1)c1ccc(F)cc1`, `Nc1nc(-c2ccccc2)cs1` is higher in growth: 23.7% for the first, 97.9% for the second.

First: CC[C@H](C)[C@@H]1NC(=O)[C@H]([C@@H](C)O)NC(=O)C(Cc2ccccc2)NC(=O)[C@@H]2CCCN2C(=O)C(C(C)C)NC(=O)C(Cc2ccccc2)NC(=O)CNC(=O)[C@@H]2CCCN2C1=O (stereo partly specified)
Second: c1ccc2c(c1)Oc1ccccc1C2C1c2ccccc2Oc2ccccc21
The growth of the first is higher: 88.7% for the first, 86.5% for the second.

Compared with `Cc1cc2c(C(C)C)c(O)c(O)c(C=NCCCCC(=O)O)c2c(O)c1-c1c(C)cc2c(C(C)C)c(O)c(O)c(C=NCCCCC(=O)O)c2c1O`, `COc1ccc(S(=O)(=O)Nc2cc(/C=C\c3cc(OC)c(OC)c(OC)c3)cc(OC)c2OC)cc1OC` is higher in growth: 43.4% for the first, 48.2% for the second.

Compound `COc1ccc(Cn2cc(COc3cc(/C=C/C(=O)c4cc(OC)c(OC)c(OC)c4)ccc3OC)nn2)cc1` has a growth of 36.4%.

For `Cc1oc2nc[nH]c(=O)c2c1C(=O)/C=C/c1ccc(Cl)cc1`, the growth was 8.44% (active).

Tested on: SK-MEL-28 melanoma
Test: as above
Settings: 10 µM unless noted

Compared with `Clc1ccc(/C=C/c2nc(N3CCOCC3)c3nc(Cl)c(Cl)cc3n2)cc1`, `Cc1oc2nc[nH]c(=O)c2c1C(=O)/C=C/c1ccc(Cl)cc1` is lower in growth: 111% for the first, 39.4% for the second.

Compared with `CCOC(=O)/C=C\C(=O)NC(N)=O`, `C=CCOc1cccc(/C=C/C(=O)c2sc(Nc3cccnc3)nc2C)c1` is lower in growth: 118% for the first, 87.1% for the second.

Compared with `O=C(Cc1c(F)cccc1Cl)Nc1ccc(S(=O)(=O)Nc2ncccn2)cc1`, `O=S(=O)(NCCCNc1nccc(-c2c(-c3ccccc3)nc3sccn23)n1)c1ccc(F)cc1` is lower in growth: 122% for the first, 56.3% for the second.

Compared with `C=CCc1cc(Cl)cc2c(OC(C)=O)c(C(C)=O)c(-c3ccccc3)nc12`, `Cc1c(C(=O)NCc2ccccc2)[n+](=O)c2cc(F)ccc2n1[O-]` is lower in growth: 116% for the first, 91.3% for the second.

First: CCN(CC)S(=O)(=O)c1ccc2[nH]c(=O)cc(C(=O)Nc3ccc(OC)cc3OC)c2c1
Second: CCN(CC)CCSc1c2ccc(Cl)cc2nc2ccc(OC)cc12
The growth of the first is higher: 123% for the first, 113% for the second.

First: O=C(Nc1cc(C(F)(F)F)cc(C(F)(F)F)c1)Nc1ccc(OCc2nnc(-c3ccc(Cl)cc3)o2)c(F)c1
Second: COc1ccc(Cn2cc(COc3cc(/C=C/C(=O)c4cc(OC)c(OC)c(OC)c4)ccc3OC)nn2)cc1
The growth of the first is lower: 28.8% for the first, 84.6% for the second.

First: O=C1CCCCN1CCCCC#Cc1ccccc1C#Cc1ccccn1
Second: COc1ccc2c(c1)C=CC(C#N)N2C(=O)c1ccccc1 (stereo unspecified)
The growth of the first is higher: 110% for the first, 58.9% for the second.

Compared with `CC1(C)OC2COC3(C(=O)O)OC(C)(C)OC3C2O1` (stereo unspecified), `COC12CC(=O)C(C(C)=O)=C(O)C1(C)c1c(O)c(C)c(O)c(C(C)=O)c1O2` (stereo unspecified) is lower in growth: 107% for the first, 86.4% for the second.

Compared with `COc1cc(C2C=C(C)N=C3SC(C)=NN32)cc(OC)c1OC` (stereo unspecified), `COc1ccc(S(=O)(=O)Nc2cc(/C=C\c3cc(OC)c(OC)c(OC)c3)cc(OC)c2OC)cc1OC` is lower in growth: 119% for the first, 52.5% for the second.

Compared with `O=C(/C=C/CN1CCOCC1)Nc1cc2c(Nc3cccc(Cl)c3F)ncnc2cc1OCCOC(F)F`, `CN(C)C/C=C/C(=O)Nc1cc2c(Nc3ccc(F)c(Cl)c3F)ncnc2cc1OCCOC(F)F` is lower in growth: 101% for the first, 49.4% for the second.

First: CCn1cc(C2NC(=O)c3cc(F)ccc3N2)c2cccc(Cl)c21 (stereo unspecified)
Second: CCCCOc1nc2c(C)cccc2cc1C1CNC(=O)c2ccccc2N1 (stereo unspecified)
The growth of the first is lower: 58.2% for the first, 66.4% for the second.

Going from `CC(=O)Nc1ccc2c(c1)/C(=C\C=C/c1ccc([N+](C)(C)C)cc1)c1ccccc1-2` to `Cc1ccc(C2=NN(c3ccc(S(=O)(=O)NC(=O)NCc4ccccc4)cc3)C(c3ccc(N(C)C)cc3)C2)c(C)c1` (stereo unspecified), the growth falls from 66.3% to 26.6%.

Compared with `c1ccc([P+](CCC[P+](c2ccccc2)(c2ccccc2)c2ccccc2)(c2ccccc2)c2ccccc2)cc1`, `O=C(CNC(=O)c1cccc2ccccc12)Nc1ccccc1Oc1ccccc1` is lower in growth: 75.1% for the first, 57.8% for the second.

First: COc1ccc2c(c1)NC(=O)CN2c1nc(C)nc2ccccc12
Second: Nc1nc(-c2ccccc2)cs1
The growth of the first is lower: 59% for the first, 109% for the second.

Compared with `CCCCCC/C=C\CCCCCCCCOc1ccc(CCOP(=O)(O)OCC[N+](C)(C)C)cc1`, `COC1=CC(c2ccc[nH]2)=N/C1=C\c1[nH]c(C)c(CCCn2cc(CCCCCCCCC[C@@H]3Cc4cc(O)ccc4C4CC[C@]5(C)[C@@H](O)CC[C@H]5C43)nn2)c1C` (stereo partly specified) is lower in growth: 95.5% for the first, 75.9% for the second.

Going from `O=C(Nc1ccc(I)cc1)c1cc([N+](=O)[O-])ccc1O` to `c1ccc2c(c1)Oc1ccccc1C2C1c2ccccc2Oc2ccccc21`, the growth rises from 16.4% to 110%.

Going from `CC[C@H](C)[C@@H]1NC(=O)[C@H]([C@@H](C)O)NC(=O)C(Cc2ccccc2)NC(=O)[C@@H]2CCCN2C(=O)C(C(C)C)NC(=O)C(Cc2ccccc2)NC(=O)CNC(=O)[C@@H]2CCCN2C1=O` (stereo partly specified) to `Cc1cc2c(C(C)C)c(O)c(O)c(C=NCCCCC(=O)O)c2c(O)c1-c1c(C)cc2c(C(C)C)c(O)c(O)c(C=NCCCCC(=O)O)c2c1O`, the growth falls from 76.4% to 64.2%.

For `CCC#CC[C@H]1C/C=C2/C(=O)C=C[C@@H]2C/C=C\CCCC(=O)O1`, the growth was 1.63% (active).
`COc1ccc(C(=O)c2cc(OC)c(OC)c(OC)c2)cc1/C=C/C(=O)c1ccc2c(c1)OCO2` was tested, and the growth was -57% (active).
For `NC(=O)c1c(NC(=O)c2ccc3c(c2)OCO3)sc2c1CCC(=O)C2`, the growth was -38.7% (active).
